Inconclusive results are not listed. Calls of active or inactive are those of the source. Calls follow the shape of the dose curve; as a rule, active = well fitted curve in the direction sought with a large enough effect; inconclusive = small, poorly fitted or top-dose-only effect, or another doubt; inactive = no such curve, though single readings can be large; an effect the other way counts as inactive or inconclusive.
Columns and labels:
[1] = target: Cellular tumor antigen p53 (Homo sapiens) (UniProt P04637); experiment: Primary qHTS for small molecule compounds that upregulate eGFP-tagged delta133p53alpha (in N-terminal) cells. (AID 2060322); conditions: NCI-H358 eGFP-delta133p53alpha fluorescence, 24 h; activation: active compounds read high;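 also: series mostly up to about 56 µM; 0% = DMSO vehicle and 100% = reference activator; nearly all actives have a fitted effect of over 75% in size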
How it was run: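 NCI-H358 cells pre-induced 24 h with 10 ng/ml doxycycline to express N-terminal eGFP-delta133p53alpha, then dosed 24 h at 37C without doxycycline; fixed, Hoechst-stained, GFP intensity by laser scanning cytometry, normalized to DMSO (0%) and 57.5 uM 5-azacytidine (100%).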

[2] = target: Aldehyde dehydrogenase, mitochondrial (Homo sapiens) (UniProt P05091); experiment: qHTS for Inhibitors of the Aldehyde Dehydrogenase Family (ALDH2) Primary screen (AID 2061308);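 also: plate controls were vehicle for no effect and reference inhibitor for full effect; nearly all actives have a fitted effect of over 55% in size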
[3] = target: Retinaldehyde dehydrogenase 3 (Homo sapiens) (UniProt P47895); experiment: qHTS for Inhibitors of the Aldehyde Dehydrogenase Family (ALDH1A3) Primary screen (AID 2061315);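 also: plate controls were DMSO vehicle for no effect and reference inhibitor for full effect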

Cellular tumor antigen p53 (Homo sapiens), sequence (P04637 whole entry, looked up): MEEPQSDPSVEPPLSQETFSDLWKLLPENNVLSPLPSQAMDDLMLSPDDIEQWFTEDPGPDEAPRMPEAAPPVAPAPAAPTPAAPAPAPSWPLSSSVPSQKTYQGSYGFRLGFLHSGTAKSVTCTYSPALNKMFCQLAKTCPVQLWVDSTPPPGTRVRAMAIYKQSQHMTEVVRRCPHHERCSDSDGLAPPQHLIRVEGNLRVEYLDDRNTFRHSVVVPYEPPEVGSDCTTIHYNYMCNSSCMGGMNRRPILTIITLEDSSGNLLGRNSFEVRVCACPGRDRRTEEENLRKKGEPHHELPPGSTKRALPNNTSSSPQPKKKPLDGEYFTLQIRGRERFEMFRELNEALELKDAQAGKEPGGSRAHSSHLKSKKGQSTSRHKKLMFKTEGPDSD

C=C1[C@@H]2[C@H]3OC(=O)C(=C)[C@@H]3CC[C@@](C)(O)[C@@H]2C[C@@H]1O[C@@H]1O[C@H](CO)[C@@H](O)[C@H](O)[C@H]1O
inactive: activation [1] 15.2% | Potency [2] | Potency [3]

CC(C)C(=O)OC[C@H]1O[C@H](O[C@H]2O[C@H](CO)[C@@H](O)[C@H](O)[C@H]2O)[C@H](O)[C@@H](O)[C@@H]1O
inactive: activation [1] -6.11% | Potency [2] | Potency [3]

CCOC(=O)c1ccc(OCCN2C[C@H](O)[C@@H](O)[C@H](O)[C@H]2CO)cc1
inactive: activation [1] -6.33% | Potency [2] | Potency [3]

C=C1C(O[C@@H]2O[C@H](CO)[C@@H](O)[C@H](O)[C@@H]2O)CC2C(C)(C)C(O)CCC2(C)C1CC/C(C)=C\CO (some centres not stated)
inactive: activation [1] 6.11% | Potency [2] | Potency [3]

CC(=O)OC(C)(C)/C=C/C(=O)C(C)(O)C1C(O)CC2(C)C3CC=C(C(C)(C)C(=O)O)C(CC(=O)O)C3(C)C(=O)CC12C (configuration not stated)
inactive: activation [1] -3.82% | Potency [2] | Potency [3]

CC(C)=C1CC2[C@](C)(CC[C@@H](OC(=O)C3(C)OC3C)[C@@]2(C)O)CC1=O (some centres not stated)
inactive: activation [1] -20.6% | Potency [2] | Potency [3]

CC(=O)O[C@H]1CC[C@H](C)[C@@]2(C)[C@H](OC(C)=O)c3c(C)coc3C(=O)[C@H]12
inactive: activation [1] -3.82% | Potency [2] | Potency [3]

O=C(O)CCCCCC[C@H]1C(=O)NC(=O)N1CC[C@@H](O)C1CCCCC1
inactive: activation [1] -1.67% | Potency [2] | Potency [3]

CC1(C(=O)O)CCCC2(C)C3CCC4CC3(CCC12)CC4=O (configuration not stated)
inactive: activation [1] 16.1% | Potency [2] | Potency [3]

Source: PubChem BioAssay (NCATS)
